Bioassay records as filed in PubChem.
Rows were chosen to be rich in hits. Some 2.2% of all compounds tested hit in one or more screens of this group.
Arbovirus inh: blocks arbovirus infection; actives 0.37% (n = 200,000); AID 1251; inhibition, % at 10 µM; arbovirus infection cell-based antiviral screen; in the data active = inhibition above about 30%
Insulin prom up: MIN6 insulin promoter up-regulation | MIN6 insulin promoter-GFP reporter, high-content imaging; active compounds read high | z-score at 5 µM | actives 0.3% (n = 190,000);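 active = z-score above 3 at 5 µM with at least 500 cells counted in the well; inconclusive = wells under 500 cells, flagged as cytotoxic or low count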
Redox H2O2 prof: compounds producing H2O2 with reducing agent – biochemical, NIH compound library profiling, artefact control for MLSCN library redox annotation, primary screen. AID 878. activation, % at 10 µM. actives 0.03% (n = 200,000). DTT-dependent redox cycling H2O2, phenol red/HRP absorbance; 100% = 100 µM peroxide control, 0% = buffer;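 active = activation of at least 50% relative to the plate's high and low controls in the primary single-dose screen; inactive = activation below 50%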;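 also: compound incubated with DTT at 0.8 mM final as the reducing agent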
Autophagy mod: modulators of autophagy. MEF GFP-LC3 puncta imaging; test concentration mostly 10 µM. calls only at 10 µM (by protocol). actives 0.98% (n = 190,000). AID 463193;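 active = percentage of spot-positive cells more than 3 SD above its plate mean, without a fluorescence outlier flag or 80% toxicity; inconclusive = no clear call, values can overlap the other calls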;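 also: spot-positive cell cutoff set from DMSO-treated cells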
NCF1 inh: inhibitors of human p47phox binding; P14598; p47phox/p22phox peptide binding, fluorescence polarization, 2 h; inhibition, % at 24.7 µM; actives 0.53% (n = 220,000);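 active = inhibition above about 30%, limit read from the data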;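 also: 0% = p47phox with labelled peptide and 100% = labelled peptide alone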
Target sequence (P14598 whole entry, looked up): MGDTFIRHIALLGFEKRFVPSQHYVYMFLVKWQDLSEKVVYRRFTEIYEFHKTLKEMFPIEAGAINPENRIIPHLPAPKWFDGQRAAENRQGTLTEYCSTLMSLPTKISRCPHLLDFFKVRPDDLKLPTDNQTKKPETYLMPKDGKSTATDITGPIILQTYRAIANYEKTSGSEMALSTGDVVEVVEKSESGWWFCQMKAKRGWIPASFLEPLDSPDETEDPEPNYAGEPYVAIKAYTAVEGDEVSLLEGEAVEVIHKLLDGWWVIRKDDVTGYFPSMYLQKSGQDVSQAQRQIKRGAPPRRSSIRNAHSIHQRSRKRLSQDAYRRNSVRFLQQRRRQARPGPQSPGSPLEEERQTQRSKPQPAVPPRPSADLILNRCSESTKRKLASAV
Efa HMGR inh: E. faecalis class II HMG-CoA reductase inhibition | purified E. faecalis HMGR, NADPH absorbance 340 nm kinetic | inhibition, % at 10 µM | actives 0.41% (n = 190,000) | AID 1066;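 active = inhibition above a set limit, the median over all tested compounds plus 3 SD, cut at about 9.5% in these data; inconclusive = no clear call, values can overlap the other calls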;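 also: enzyme runs in reverse so mevalonate oxidation gives rising NADPH absorbance; 0% = complete reaction with DMSO and 100% = background rate lacking mevalonate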
Starred values were filed as active, the others as inactive; i = inactive; ? = inconclusive; · = not tested or not shown; + = active, no number.

SMILES	Arbovirus inh	Insulin prom up	Redox H2O2 prof	Autophagy mod	NCF1 inh	Efa HMGR inh
Cc1nc(SCC(=O)NNC(=O)c2cccs2)[nH]c(=O)c1C	3	1.3	0	i	-2	-2
CCOC(=O)C1C(=O)OC2(CCCCC2)C1C(=O)OCC (centres undefined)	-5	-0.51	0	i	-9	0
Cc1nc(NS(=O)(=O)c2ccccc2C)c2c3c(sc2n1)CCC3	38*	0.54	1	i	-13	3
COc1cc2nc(SCC(=O)NC3CC3)n(CCC3=CCCCC3)c(=O)c2cc1OC	·	·	0	i	·	·
Cc1cc2[nH]c3c(c[n+](C)c4ccccc34)c2cc1C	-36	?	0	+	50*	-3
Cc1ccc(-n2ncc(Br)c(Br)c2=O)cc1	-22	-5	-1	+	1	-5
CCOC(=O)c1cc(-c2ccc(C)cc2)n(CCC(=O)NC(C)CC)c1C (centres undefined)	6	-0.94	0	i	-19	-6
COc1ccc(CCn2c(-c3ccc(OC)cc3)nc3c(c(=O)c4ccccc4n3C)c2=O)cc1	·	-1	·	·	-9	·
Cc1nc(S(=O)(=O)N2CCN(C3c4ccccc4-c4ccccc43)CC2)cn1C	·	-0.48	·	·	-5	·
COc1ccc(OCC(=O)N(C)Cc2ccccc2)cc1	-2	-0.28	-2	+	4	4
CC1(c2ccc([N+](=O)[O-])cc2)CC(C)(C)N(C(=O)c2ccccc2)c2ccccc21 (centres undefined)	34*	-4	1	i	2	-3
O=C1/C(=C/c2ccccc2)Nc2ccccc21	-7	-0.4	1	i	-48	-2
O=C(Nc1nc2ccccc2n1CCN1CCOCC1)c1cn(-c2ccccc2)nc1-c1ccccc1	-38	-0.23	1	+	-22	1
Cc1ccc(NC(=O)N(Cc2ccc3c(c2)OCO3)Cc2cc3cc4c(cc3[nH]c2=O)OCCO4)cc1	-9	-5.4	3	+	-15	-5
Cn1ccnc1C(=O)C1CCCN(Cc2cn[nH]c2-c2ccc(-c3ccccc3)cc2)C1 (centres undefined)	-7	-0.36	-2	i	-7	-2
CC1(C)CC(=O)C2=C(C1)N=C1SCCC(=O)N1C2c1cccc([N+](=O)[O-])c1 (centres undefined)	10	1	0	i	-4	-9
S=c1[nH]nc(-c2ccccc2)n1CC1CCCO1 (centres undefined)	1	3.1*	-1	i	-17	-9
O=c1c(Br)c(Br)cnn1-c1ccccc1	-33	?	0	i	-4	-1
COc1ccc(NC(=O)c2ccc(-n3nc(C)cc3C)cc2)cc1OC	13	-0.73	1	i	38*	-2
CCOC(=O)/C(=N\Nc1ccccc1)P(=O)(c1ccccc1)c1ccccc1	·	1.8	·	·	-6	·
CC1(C)Cc2c(ccc3ccccc23)C(c2cc3ccccc3oc2=O)=N1	-3	4.2*	0	i	-9	-5
O=c1[nH]c2ccccc2n1Cc1ccc(F)cc1	-1	·	·	·	·	·
CC(C)(C)n1nnnc1C(c1cccc(C(F)(F)F)c1)N1CCC(O)CC1 (centres undefined)	3	-0.44	0	i	3	-4
Cc1cccc(NC(=O)Cn2c(=O)n(C)c3ccccc32)c1	0	·	0	i	-4	12*
CC(=O)N1CCc2cc(S(=O)(=O)NC(CC(C)C)C(=O)Nc3ccc4c(c3)OCCO4)ccc21 (centres undefined)	1	-1	-3	i	0	-1
SMILES	Arbovirus inh	Insulin prom up	Redox H2O2 prof	Autophagy mod	NCF1 inh	Efa HMGR inh
O=C1C(=Cc2cccn2-c2ccccc2)C(=O)c2ccccc21	-11	0.8	1	i	33*	-3
N#Cc1ccccc1S(=O)(=O)Nc1ccc2c(c1)C(=O)OC2	·	-0.54	·	·	-14	·
CCc1cc(CNC(=O)CC2C(=O)NCCN2Cc2c(F)cccc2Cl)on1 (centres undefined)	4	-0.06	-1	i	91*	-3
COC(=O)Nc1ccc(S(=O)(=O)N2CCCC(C(=O)N3CCCCCC3)C2)cc1 (centres undefined)	5	-0.62	-1	+	3	-4
COc1ccc(C2CC(=O)c3cnn(-c4nc(C)cc(C)n4)c3C2)cc1OC (centres undefined)	·	-0.37	·	·	2	·
c1csc(-c2nnc(N3CCCCCC3)c3ccccc23)c1	9	-0.31	0	i	-5	2
Cn1c(-c2c(N)n(CCCc3ccccc3)c3nc4ccccc4nc23)nc2ccccc21	-28	0.57	2	+	-30	5
c1ccc2c(c1)[nH]c1c(N3CCC4(CC3)OCCO4)ncnc12	0	-4.7	0	i	-14	1
Cc1onc(-c2ccccc2)c1CNC(=O)Nc1cccc(Cl)c1	·	-0.2	·	·	0	·
Cc1cc(-c2cccs2)c2c(N)c(C(=O)c3ccc4c(c3)OCO4)sc2n1	0	4.7*	1	+	-17	-5
COCCNC(=O)CCc1nnc(C2(c3ccc(Cl)cc3)CCC2)o1	7	1	1	i	-6	13*
CN(C)c1cc[n+](CC(=O)c2ccc(OC(F)F)cc2)cc1	·	0.2	·	·	5	·
Nc1c(C(=O)O)sc2nc(-c3ccccc3)cc(-c3ccccc3)c12	·	4.6*	·	·	-22	·
Cc1ccc(C)c(NC(=O)C(C)CC2COCCO2)c1 (centres undefined)	3	3.5*	-8	i	3	1
CCOC(=O)c1c(NC(C)=O)sc2c(OCC(O)CNC(C)(C)C)c(Br)ccc12 (centres undefined)	-31	1.4	0	+	-8	0
O=C(c1ccccc1)c1c2c(cc3sc4ccccc4[n+]13)-c1cccc3cccc-2c13	-37	?	7	+	1	1
Cc1cc(N2C(=O)CCC2=O)ccc1NC(=O)c1cccs1	-1	·	0	i	-7	-4
COc1cccc(CNC(=O)CCSCc2ccccc2F)c1	2	0	0	i	-1	0
COC(=O)C1=C(C)NC2=C(C(=O)CC(c3cccs3)C2)C1c1ccsc1 (centres undefined)	-15	0.68	-1	i	-4	1
O=c1oc2ccccc2cc1-c1nc(-c2cccs2)cs1	-1	·	3	i	52*	-1
CC1(C)C(=O)Nc2ccccc2N1C(=O)COC(=O)c1ccc(Cl)c(S(=O)(=O)NCc2ccccc2)c1	-1	0.01	0	i	-41	-1
CCCn1c(N)c(NCCN2CCOCC2)c(=O)n(CC(=O)NCc2ccccc2)c1=O	21	-0.53	0	i	3	0
COc1ccc(C(=O)Nc2ccc3cn[nH]c3c2)c(OC)c1	-6	-0.46	-1	i	-33	1
O=C(NC(=S)NCCC1=CCCCC1)c1ccccc1Br	37*	0	-1	i	-12	-7
CC(=O)Oc1ccc2c(=O)c(Oc3ccccc3)coc2c1OC(C)=O	-18	-0.37	0	+	-6	2
Nc1c(C(=O)NCCN2CCOCC2)c2nc3ccccc3nc2n1CCc1ccccc1F	-42	-0.45	0	+	-29	3
